This note sets out measurements from PubChem BioAssay (NCI).

The structures appear in SMILES notation. This is part of a sample that, as a whole, favours compounds with a hit. Of some 83,000 tested, about 20% had one in any assay.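 Testing used 96-well plates and a 48-hour single-concentration exposure. Example: -40 means 40% of the starting cells died.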 Unmarked numbers belong to inactive results. Activity calls are given as the source filed them. Rule for the calls: active = growth percent below 10; inactive = the rest.

The assay concerns MDA-MB-468 breast. As to the kind of experiment: NCI-60 one-dose screen, 48 h (100 = growth as untreated, 0 = no growth, -100 = all killed). Particulars: 10 µM unless noted.
With `C=CCCCCOc1cccc(/C=C2\N=C3SCCCN3C2=O)c1`, the growth was 89%.

Consider `Cn1nccc1Nc1nccc(-c2ccn([C@H](CO)c3ccc(Cl)c(F)c3)c(=O)c2)n1`, for which the growth was 129%.

Turning to `[O-][n+]1c(Cl)cc(Cl)c2ccccc21`, the growth is 123%.

Consider `O=C1C=C(O)C(=O)C(CC2=C(O)C(=O)C=C(O)C2=O)=C1O`, for which the growth was 98.7%.

Consider `COCCCOc1cc(C[C@@H](C[C@H](N)[C@@H](O)C[C@H](C(=O)NCC(C)(C)C(N)=O)C(C)C)C(C)C)ccc1OC`, for which the growth is 101%.

As to `CC[C@H](CC[C@@H](C)[C@H]1CC[C@H]2[C@@H]3CC(=O)C4=CC(=O)/C(=C/c5ccc([N+](=O)[O-])cc5)C[C@]4(C)[C@H]3CC[C@]12C)C(C)C`, the growth is 104%.

Consider `O=C(CN1CCOCC1)Nc1ccc2ncnc(Nc3ccc(Oc4cccc(C(F)(F)F)c4)c(Cl)c3)c2c1`, for which the growth was -7.54% (active).

Turning to `COc1ccc(-c2ccc3ncc4c(c3c2)n(-c2ccc(N3CCNCC3)c(C(F)(F)F)c2)c(=O)n4C)cn1`, the growth was -87% (active).

Consider `COc1cc(F)c(-c2nc3c(C)cccc3n2Cc2c(F)cccc2F)c(F)c1`, for which the growth was 65.5%.

For `c1ccc(-c2nc(Nc3nccnn3)c3ccccc3n2)cc1`, the growth was 83.5%.

As to `CC1(C)NCCC[C@]2(C)[C@H]3CC(=O)[C@H]4[C@@H]5C[C@](C)(CO)CC[C@]5(C)CC[C@@]4(C)[C@]3(C)CC[C@@H]12`, the growth was 86.9%.

Turning to `CC(=O)Oc1cc2cnc3c4cc(OC(C)=O)c(OC(C)=O)cc4ccc3c2cc1OC(C)=O`, the growth is -7.77% (active).

`O=C(N/N=C/c1c[nH]c2ccccc12)c1cc(-c2ccccc2)on1`: the growth was 94.9%.

On to `COc1ccc2c(c1)c(-c1noc(C(=O)c3cn(C)c4ccc(Br)cc34)n1)cn2C`, for which the growth is 120%.

Regarding `CNCCCn1c2c(c3ccc(Cl)cc3c1=O)C(=O)c1cc(OC)cnc1-2`, the growth was 67.2%.

For `Cc1ccc(Nc2c(C(N)=O)cnc3ccc(-c4csc(N)n4)cc23)cc1`, the growth is 83.9%.

On to `CCCCNC(=O)Oc1ccc(/C(=C(/C)Cc2ccc(OC)cc2)c2ccc(OCCN3CCCC3)cc2)cc1`, for which the growth was 53.5%.

In the case of `COc1cccc(/C=C/C(=O)c2cc3c(N)c(C(=O)Nc4ccccc4)sc3nc2C)c1`, the growth was 15.3%.

In the case of `COP(=O)(OC)C(C)(C)CC(=O)CC(C#N)(C#N)C(C#N)C#N`, the growth was 104%.

As for `COc1ccc(/C=C2/C(=O)NC(SCC(=O)N3CCN(c4cc5c(cc4F)c(=O)c(C(=O)O)cn5C4CC4)CC3)=NC2N)cc1OC` (stereo not given), the growth is 102%.

On to `O=C(/C=C/c1cccc(Br)c1)c1cccc(OCCCCOc2cccc(C(=O)/C=C/c3cccc(Br)c3)c2)c1`, for which the growth was 102%.

Turning to `Cc1ccc(-c2nc3nc(-c4ccccc4)nc(N4CCNCC4)c3o2)cc1`, the growth was -87.2% (active).

As to `O=C1NCN(CCO)CN1`, the growth is 99.9%.

Regarding `NC1CCC(Nc2nc(NCc3cc(Cl)ccc3O)c3ncn(C4CCCC4)c3n2)CC1` (stereo not given), the growth was -51% (active).

Take `C/C=C\COc1cc(C)c(Cl)cc1Cl`: the growth is 91.5%.

Consider `C=C(C[C@](O)(C(=O)/C=C/c1ccc(Cl)cc1)C(=O)OC)c1ccccc1`, for which the growth was 69.5%.

In the case of `[2H]c1nc(=Nc2cc(NC(=O)C=C)c(N(C)CCN(C)C)cc2OC)[nH]c(-c2cn(C([2H])([2H])[2H])c3ccccc23)c1[2H]`, the growth is -9.46% (active).

In the case of `COc1ccc(OC)c(-c2cc(-c3ccc(Cl)cc3)c3c(N)c(C(=O)c4ccc(Cl)cc4)sc3n2)c1`, the growth is 117%.

Regarding `Cc1nc(Nc2cccc(NC(=O)Nc3ccc(Cl)cc3)c2)c2ccccc2n1`, the growth is 75%.

`C=C1C(=O)O[C@H]2[C@H]1CC/C(COC(=O)C(C)c1ccc(CC(C)C)cc1)=C\CC[C@@]1(C)O[C@@H]21` (stereo not given in full): the growth is 6.36% (active).

Take `Cc1ccc(S(=O)(=O)OC2COCOC2C(OS(=O)(=O)c2ccc(C)cc2)C2OCOCC2OS(=O)(=O)c2ccc(C)cc2)cc1` (stereo not given): the growth is 108%.

For the compound `Brc1cccc(-c2cc(-c3ccc4nccnc4c3)[nH]n2)c1`, the growth is 22.9% [25 µM].

Consider `Cc1ccc(C(C)C)cc1NC(=O)Nc1ccc([N+](=O)[O-])cc1`, for which the growth is 4.03% (active).

For the compound `O=C(Nc1ccc2c(ccn2Cc2ccccn2)c1)c1cnccn1`, the growth is 103%.

With `COc1cc(-c2cc(-c3nc4cc(Cl)c(Cl)cc4[nH]3)[nH]n2)cc(OC)c1OC`, the growth was 51.7%.
